Test results as given in PubChem BioAssay (Tox21).
Results filed as inconclusive are left out. Active and inactive are the calls of the source. Unless noted, the call rests on the fitted dose curve; in most records, active means well fitted curve in the direction sought with a large enough effect in the repeat runs; inconclusive means weak or mixed curves; inactive means no such curve, though single readings can be large; an effect the other way counts as inactive or inconclusive.

How the values were obtained:
[1] = qHTS assay for small molecule agonists of the p53 signaling pathway (AID 651631; calls by dose curve; further: nearly all actives have a fitted effect of over 15% in size)
How it was run: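 HCT-116 cells carrying a beta-lactamase reporter under p53 response elements were dosed with compound for 16 h at 37 °C. LiveBLAzer B/G FRET substrate was then added for 2 h at room temperature, and fluorescence intensity was read to detect pathway agonism.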

[2] = qHTS assay for small molecules that induce genotoxicity in human embryonic kidney cells expressing luciferase-tagged ATAD5 (AID 651632); further: nearly all actives have a fitted effect of over 15% in size
How it was run: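 ATAD5-luc HEK293T, 2,000 cells/well; cpd or DMSO pin-transferred; 16 hr, 37C/5% CO2; Amplite 30 min RT; luminescence.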

[3] = qHTS assay for small molecule agonists of the p53 signaling pathway - cell viability (AID 651633; calls by dose curve;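 further: p53RE-bla HCT reporter cells with a stable beta-lactamase p53 reporter; nearly all actives have a fitted effect of over 30% in size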)
How it was run: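 p53RE-bla cells, seeded at 4,000 per well and rested 5 h at 37 C/5% CO2, received compounds in DMSO for 16 h at 37 C. CellTiter-Glo was then added, and luminescence was read after 30 min at room temperature to gauge cytotoxicity.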

[4] = qHTS assay for small molecules that induce genotoxicity in human embryonic kidney cells expressing luciferase-tagged ATAD5 - cell viability (AID 651634; calls by dose curve; further: nearly all actives have a fitted effect of over 25% in size)
How it was run: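 Fluorescence from CellTiter-Fluor, reporting protease activity within live cells, served as the viability read-out. HEK293T cells carrying luciferase-tagged ATAD5 had been treated with compound for 15.5 hr at 37C.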

[5] = qHTS assay for small molecule disruptors of the mitochondrial membrane potential - cell viability (AID 720634; calls by dose curve;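 further: human HepG2 liver cancer cells; nearly all actives have a fitted effect of over 20% in size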)
How it was run: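 Cells: HepG2, 2,000/well, attached overnight. Compound 1 hr, 37 C/5% CO2. +m-MPI dye, +CellTiter-Glo 30 min RT. Readout: luminescence (ATP).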

[6] = qHTS assay to test for compound auto fluorescence at 590 nm (red) in HepG2 cells (AID 720674)
How it was run: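 Compound auto-fluorescence is scored relative to Rose Bengal sodium, measured at 540/590 nm in live HepG2 cultures after 1 hr compound contact (37 C, 5% CO2).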

[7] = qHTS assay to test for compound auto fluorescence at 535 nm (green) in HepG2 cells (AID 720675)
[8] = qHTS assay to test for compound auto fluorescence at 460 nm (blue) in HEK293 cells (AID 720678)
How it was run: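 Blue-channel (Ex/Em 405/460 nm) intensity measured in HEK293 cultures after overnight compound exposure at 37C; signal expressed relative to triamterene. Cells plated 2,000 per well in 10% dialyzed FBS medium and allowed 4-5 hr to attach.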

[9] = qHTS assay to test for compound auto fluorescence at 590 nm (red) in HEK293 cells (AID 720679)
How it was run: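 Red-channel autofluorescence (Ex/Em 540/590 nm; Rose Bengal sodium reference) was measured after overnight 37C, 5% CO2 exposure of attached HEK293 cells, 2,000 per well in medium with 10% dialyzed FBS.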

[10] = qHTS assay to test for compound auto fluorescence at 535 nm (green) in HEK293 cells (AID 720680)
[11] = qHTS assay to test for compound auto fluorescence at 460 nm (blue) in HEK293 cell free culture (AID 720681)
How it was run: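 Test compounds were pinned into cell-free culture medium (DMEM with 10% FBS) and fluorescence was read directly at Ex/Em 405/460 nm. Signals were expressed as fluorescence equivalents of triamterene, with DMSO vehicle as control.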

[12] = qHTS assay to test for compound auto fluorescence at 535 nm (green) in HEK293 cell free culture (AID 720682)
How it was run: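 Green-label autofluorescence (485 nm excitation, 535 nm emission) measured on compound added to cell-free culture medium (DMEM, 10% FBS). Output is expressed relative to fluorescein.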

[13] = qHTS assay to test for compound auto fluorescence at 590 nm (red) in HEK293 cell free culture (AID 720683)
How it was run: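 Tox21 10K library compounds were pinned into cell-free DMEM with 10% FBS and fluorescence was read at excitation 540 nm. Activity is expressed as Rose Bengal sodium equivalency.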

[14] = qHTS assay to test for compound auto fluorescence at 590 nm (red) in HepG2 cell free culture (AID 720684)
How it was run: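 Measured in medium alone (MEM containing 10% FBS) following pintool addition of compound; emission at 590 nm with 540 nm excitation, referenced to Rose Bengal sodium.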

[15] = qHTS assay to test for compound auto fluorescence at 460 nm (blue) in HepG2 cell free culture (AID 720685)
How it was run: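 Compound (23 nL) or DMSO pinned into cell-free MEM with 10% FBS; blue fluorescence read at 405/460 nm excitation/emission, expressed as auto-fluorescence equivalency to triamterene.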

[16] = qHTS assay to test for compound auto fluorescence at 535 nm (green) in HepG2 cell free culture (AID 720686)
[17] = qHTS assay to test for compound auto fluorescence at 460 nm (blue) in HepG2 cells (AID 720687)
How it was run: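 Cells (2,000/well in MEM with 10% FBS) attached overnight at 37 C, then were exposed to compound or DMSO for 1 hr at 37 C, 5% CO2. Fluorescence read at Ex/Em 405/460 nm, expressed as triamterene-equivalent signal.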

[18] = target: Glucocorticoid receptor (Homo sapiens) (UniProt P04150); assay: qHTS assay to identify small molecule agonists of the glucocorticoid receptor (GR) signaling pathway (AID 720691; active means well fitted activation curve with a large enough effect in the signal ratio in the repeat runs, not every such curve was filed as active; the % refers to the signal ratio); conditions: GR-bla HeLa, beta-lactamase reporter ratio, 18 h; activation: at 62.4 µM (top of the series)
How it was run: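 Fluorescence intensity from LiveBLAzer B/G FRET substrate (2 h, room temperature) reports beta-lactamase expression driven by the glucocorticoid response element in GR-bla HeLa cells after 18 h compound exposure at 37 C.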

[19] = target: Glucocorticoid receptor (Homo sapiens) (UniProt P04150); assay: qHTS assay to identify small molecule antagonists of the glucocorticoid receptor (GR) signaling pathway (AID 720692; active means well fitted inhibition curve with a large enough effect in the signal ratio in the repeat runs, not every such curve was filed as active; the % refers to the signal ratio)
How it was run: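 HeLa GR-bla cells; cmpd + dex 5 nM final, 18 h 37 C; LiveBLAzer B/G FRET substrate 2 h RT; fluorescence intensity read. Antagonist mode, qHTS.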

Measured: Potency

Sequence of Glucocorticoid receptor (Homo sapiens) (P04150 whole entry, looked up): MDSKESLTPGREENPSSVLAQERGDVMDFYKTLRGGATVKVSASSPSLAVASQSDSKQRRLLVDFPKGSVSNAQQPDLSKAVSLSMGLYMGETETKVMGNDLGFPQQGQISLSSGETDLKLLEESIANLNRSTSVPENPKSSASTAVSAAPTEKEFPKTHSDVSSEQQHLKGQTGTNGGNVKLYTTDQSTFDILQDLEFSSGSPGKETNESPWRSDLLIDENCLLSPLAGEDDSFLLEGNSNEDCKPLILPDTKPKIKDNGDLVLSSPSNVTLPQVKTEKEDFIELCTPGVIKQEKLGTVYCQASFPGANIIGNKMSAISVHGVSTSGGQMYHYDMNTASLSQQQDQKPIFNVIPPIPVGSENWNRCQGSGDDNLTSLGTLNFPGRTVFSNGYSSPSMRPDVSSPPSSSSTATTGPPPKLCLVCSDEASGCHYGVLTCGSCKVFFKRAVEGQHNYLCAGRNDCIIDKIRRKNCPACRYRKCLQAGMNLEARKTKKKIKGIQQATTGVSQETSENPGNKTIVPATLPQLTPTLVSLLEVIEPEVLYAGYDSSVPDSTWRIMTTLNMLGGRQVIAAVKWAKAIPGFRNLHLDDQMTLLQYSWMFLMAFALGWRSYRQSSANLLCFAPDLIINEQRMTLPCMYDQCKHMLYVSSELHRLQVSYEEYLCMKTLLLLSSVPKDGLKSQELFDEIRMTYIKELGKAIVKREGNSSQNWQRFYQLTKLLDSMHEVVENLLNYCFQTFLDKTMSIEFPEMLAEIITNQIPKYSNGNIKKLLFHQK

OC[C@H]1O[C@@H](O[C@H]2[C@H](O)[C@@H](O)[C@H](O)O[C@@H]2CO)[C@H](O)[C@@H](O)[C@@H]1O
inactive: all assays above

CC(=O)O[C@H]1C[C@@]2(C)[C@@H](C[C@@H](O)[C@H]3[C@@]4(C)CC[C@@H](O)[C@@H](C)[C@@H]4CC[C@@]32C)/C1=C(\CCC=C(C)C)C(=O)O
inactive: all assays above

CCCN(CC)C(CC)C(=O)Nc1c(C)cccc1C (stereo not drawn)
inactive: all assays above

COC1=C(C(=O)O)N2C(=O)[C@@H](NC(=O)[C@H](N)C3=CCC=CC3)[C@H]2SC1
inactive: all assays above

CN(CC(=O)N1CCOCC1)Cc1c(Cl)cccc1NC(=O)c1ccccc1
inactive: all assays above

CCCCCCCCCCCCCCCC(=O)O[C@@H]1[C@@H](O)[C@@H](O)[C@@H]([C@H](NC(=O)[C@@H]2C[C@@H](CCC)CN2C)[C@H](C)Cl)O[C@@H]1SC
inactive: all assays above

O=C1NC(=O)[C@H]2[C@@H]1[C@@H]1C=C[C@H]2C1
inactive: all assays above

CN1CC(O)c2cc(N=NC(N)=O)c(O)cc21 (stereo not drawn)
inactive: all assays above

CC(C)CN(C[C@@H](OP(=O)(O)O)[C@H](Cc1ccccc1)NC(=O)O[C@H]1CCOC1)S(=O)(=O)c1ccc(N)cc1
inactive: all assays above

O=C(O)c1cccc(/C=C2/C[C@@H]3[C@@H](/C=C/[C@@H](O)C4CCCCC4)[C@H](O)C[C@@H]3O2)c1
inactive: all assays above

CO/N=C(\C(=O)N[C@@H]1C(=O)N2C(C(=O)O)=C(CSC(=O)c3ccco3)CS[C@H]12)c1csc(N)n1
inactive: all assays above

Cc1cccc(C)c1N(CCCc1cccnc1)C(=O)C(C)N (stereo not drawn)
inactive: all assays above

COc1ccc(-c2noc(CC(=O)O)c2-c2ccc(OC)cc2)cc1
inactive: all assays above

Cc1cccc(C)c1NC(=O)NC1=CCCN1C
inactive: all assays above

NCCCC[C@H](N)C(=O)O
inactive: all assays above

Cc1nc(NS(=O)(=O)c2ccc(N)cc2)nc(C)c1Br
inactive: all assays above

CS(=O)(=O)OCCCNCCCOS(C)(=O)=O
inactive: all assays above

O=C(Cc1cccs1)N[C@@H]1C(=O)N2C(C(=O)[O-])=C(C[n+]3ccccc3)CS[C@H]12
inactive: all assays above

Nc1nc2c(c(=O)[nH]1)N(C=O)C(CNc1ccc(C(=O)N[C@@H](CCC(=O)O)C(=O)O)cc1)CN2 (stereo partly drawn)
inactive: all assays above

COc1ccc(CCNC[C@H](O)c2ccc(O)cc2)cc1OC
not listed: [7]
inactive: all other assays above

CCC(C)(C)OC(=O)N[C@@H](Cc1c[nH]c2ccccc12)C(=O)N[C@@H](CCSC)C(=O)N[C@@H](CC(=O)O)C(=O)N[C@@H](Cc1ccccc1)C(N)=O
not listed: [7]
inactive: all other assays above

CC[C@H]1OC(=O)[C@H](C)[C@@H](O[C@H]2C[C@@](C)(OC)[C@@H](O)[C@H](C)O2)[C@H](C)[C@@H](O[C@@H]2O[C@H](C)C[C@H](N(C)C)[C@H]2O)[C@](C)(O)C[C@@H](C)[C@@H]2N[C@@H](COCCOC)O[C@@H]([C@H]2C)[C@]1(C)O
not listed: [5] | [18] | [19]
inactive: all other assays above
